{
  "source": "PubChem BioAssay (NCI)",
  "assay": "NCI Yeast Anticancer Drug Screen. Data for the mlh1 strain (AID 171);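 also: 0% = growth of vehicle-treated control cultures of the same strain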",
  "conditions": "S. cerevisiae mlh1 strain growth inhibition, active compounds read high",
  "protocol": "Growth inhibition of yeast strains with defined genetic alterations is measured as a screen for potential anti-cancer activity. Selected strains with alterations in DNA damage repair or cell cycle control were exposed to compounds and growth inhibition was measured relative to vehicle treated controls. The strain used in this assay is mlh1",
  "note": "The panel holds about 79,000 compounds, 15% with a hit somewhere; the sample as a whole holds those more often. Values without a mark were called inactive. Calls of active or inactive are those of the source. Rule as the data show it: active = growth inhibition above about 70%; inactive = the rest.",
  "data": [
    {"smiles": "CNC(=O)OCc1c(COC(=O)NC)c(-c2ccc(Cl)cc2)n2c1CCC2", "values": [
      {"measurement": "growth inhibition", "setting": "at 1.2 µM", "value": -61, "unit": "%"},
      {"measurement": "growth inhibition", "setting": "at 3.7 µM", "value": -93, "unit": "%"},
      {"measurement": "growth inhibition", "setting": "at 11.0 µM", "value": -67, "unit": "%"},
      {"measurement": "growth inhibition", "setting": "at 33.0 µM", "value": 10, "unit": "%"},
      {"measurement": "growth inhibition", "setting": "at 100.0 µM", "value": "98% (active)"}
    ]},
    {"smiles": "CCC(C)NC1=NCC(C)S1", "note": "(stereo not given)", "values": [
      {"measurement": "growth inhibition", "setting": "at 1.2 µM", "value": -27, "unit": "%"},
      {"measurement": "growth inhibition", "setting": "at 3.7 µM", "value": -27, "unit": "%"},
      {"measurement": "growth inhibition", "setting": "at 11.0 µM", "value": -22, "unit": "%"},
      {"measurement": "growth inhibition", "setting": "at 33.0 µM", "value": -36, "unit": "%"},
      {"measurement": "growth inhibition", "setting": "at 100.0 µM", "value": -42, "unit": "%"}
    ]},
    {"smiles": "COC(C(O)CO)C(O)C(O)C(=O)NNc1ccccc1", "note": "(stereo not given)", "values": [
      {"measurement": "growth inhibition", "setting": "at 1.2 µM", "value": 2, "unit": "%"},
      {"measurement": "growth inhibition", "setting": "at 3.7 µM", "value": 9, "unit": "%"},
      {"measurement": "growth inhibition", "setting": "at 11.0 µM", "value": 44, "unit": "%"},
      {"measurement": "growth inhibition", "setting": "at 33.0 µM", "value": 61, "unit": "%"},
      {"measurement": "growth inhibition", "setting": "at 100.0 µM", "value": "97% (active)"}
    ]},
    {"smiles": "O=c1[nH]c(-c2ccccc2)nc2c1sc1nc3ccccc3n12", "values": [
      {"measurement": "growth inhibition", "setting": "at 1.2 µM", "value": -24, "unit": "%"},
      {"measurement": "growth inhibition", "setting": "at 3.7 µM", "value": -44, "unit": "%"},
      {"measurement": "growth inhibition", "setting": "at 11.0 µM", "value": -47, "unit": "%"},
      {"measurement": "growth inhibition", "setting": "at 33.0 µM", "value": -28, "unit": "%"},
      {"measurement": "growth inhibition", "setting": "at 100.0 µM", "value": -42, "unit": "%"}
    ]},
    {"smiles": "CN(C)[C@@H]1C(=O)C(C(N)=O)=C(O)[C@@]2(O)C(=O)C3=C(O)c4c(O)cccc4C[C@H]3C[C@@H]12", "values": [
      {"measurement": "growth inhibition", "setting": "at 1.2 µM", "value": -13, "unit": "%"},
      {"measurement": "growth inhibition", "setting": "at 3.7 µM", "value": -11, "unit": "%"},
      {"measurement": "growth inhibition", "setting": "at 11.0 µM", "value": 36, "unit": "%"},
      {"measurement": "growth inhibition", "setting": "at 33.0 µM", "value": "97% (active)"},
      {"measurement": "growth inhibition", "setting": "at 100.0 µM", "value": "99% (active)"}
    ]},
    {"smiles": "Nc1cc(N)c(N=Nc2cccc3c(S(=O)(=O)O)cccc23)cc1N=Nc1cc([N+](=O)[O-])ccc1O", "values": [
      {"measurement": "growth inhibition", "setting": "at 1.2 µM", "value": -15, "unit": "%"},
      {"measurement": "growth inhibition", "setting": "at 3.7 µM", "value": -21, "unit": "%"},
      {"measurement": "growth inhibition", "setting": "at 11.0 µM", "value": -15, "unit": "%"},
      {"measurement": "growth inhibition", "setting": "at 33.0 µM", "value": -18, "unit": "%"},
      {"measurement": "growth inhibition", "setting": "at 100.0 µM", "value": 23, "unit": "%"}
    ]},
    {"smiles": "CC[N+]1(C)CCC(O)(c2ccc(OC)cc2)C(C(=O)c2ccc(OC)cc2)C1", "note": "(stereo not given)", "values": [
      {"measurement": "growth inhibition", "setting": "at 1.2 µM", "value": -78, "unit": "%"},
      {"measurement": "growth inhibition", "setting": "at 3.7 µM", "value": -64, "unit": "%"},
      {"measurement": "growth inhibition", "setting": "at 11.0 µM", "value": -16, "unit": "%"},
      {"measurement": "growth inhibition", "setting": "at 33.0 µM", "value": -55, "unit": "%"},
      {"measurement": "growth inhibition", "setting": "at 100.0 µM", "value": -62, "unit": "%"}
    ]},
    {"smiles": "CN1CCN(C(=O)/C=C/C(=O)c2ccccc2)CC1", "values": [
      {"measurement": "growth inhibition", "setting": "at 1.2 µM", "value": -1, "unit": "%"},
      {"measurement": "growth inhibition", "setting": "at 3.7 µM", "value": 12, "unit": "%"},
      {"measurement": "growth inhibition", "setting": "at 11.0 µM", "value": 35, "unit": "%"},
      {"measurement": "growth inhibition", "setting": "at 33.0 µM", "value": "85% (active)"},
      {"measurement": "growth inhibition", "setting": "at 100.0 µM", "value": "96% (active)"}
    ]}
  ]
}
